# Tb PYK inh – qHTS of Trypanosoma Brucei Inhibitors; 0.12% of 410,000 active; TbPYK enzyme, Kinase-Glo Plus ATP luminescence, 45 min; Potency, µM (doses to about 76.8 µM), hits mostly inhibitors; further: nearly all actives have a fitted effect of over 50% in size
#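 Activity of T. brucei pyruvate kinase was followed by Kinase-Glo Plus luminescence after the enzyme reacted 45 min at room temperature with 130 uM ADP (final) and substrate. Test compounds were added before ADP at multiple concentrations.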
# LmPK inhibitor – qHTS Assay for Inhibitors of Leishmania Mexicana Pyruvate Kinase (LmPK). 0.37% of 290,000 active. Q27686. Potency, µM (titrated, usually from 57.5 µM), actives largely listed as inhibitors. purified LmPK, Kinase-Glo ATP luminescence, 1 h
# Target sequence (Q27686 whole entry, looked up): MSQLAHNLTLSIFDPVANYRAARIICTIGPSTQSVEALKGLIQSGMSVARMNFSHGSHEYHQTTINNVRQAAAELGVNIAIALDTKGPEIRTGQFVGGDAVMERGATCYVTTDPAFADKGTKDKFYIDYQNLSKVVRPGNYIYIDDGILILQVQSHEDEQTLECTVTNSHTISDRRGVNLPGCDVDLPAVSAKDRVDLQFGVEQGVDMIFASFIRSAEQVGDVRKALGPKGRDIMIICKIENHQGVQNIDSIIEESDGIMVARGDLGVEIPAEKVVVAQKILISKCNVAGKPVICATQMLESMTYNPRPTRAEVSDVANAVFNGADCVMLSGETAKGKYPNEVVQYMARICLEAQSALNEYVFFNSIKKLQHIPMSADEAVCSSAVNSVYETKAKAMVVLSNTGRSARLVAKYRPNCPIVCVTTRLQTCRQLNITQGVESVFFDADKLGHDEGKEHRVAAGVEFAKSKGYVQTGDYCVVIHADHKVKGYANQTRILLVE
#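 ATP generated from ADP (0.1 mM) and PEP (0.5 mM) by 0.1 nM LmPK over 1 h at room temperature (pH 7.2 imidazole buffer) was detected by coupled luciferase luminescence. Values were normalized to uninhibited and no-enzyme wells.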
# Cycloheximide cs – Cycloheximide Counterscreen for Small Molecule Inhibitors of Shiga Toxin | cell reporter, cycloheximide protein synthesis inhibition counterscreen | AID 2314, 2010 | 12% of 300,000 active | max response, %; in the data active means max response mostly above about 13%, no sharp cut-off; inactive means mostly below about 14%; further: read at 38.3 µM for the half of the compounds with a filed dose
# SARS PLP yeast – qHTS of Yeast-based Assay for SARS-CoV PLP; S. cerevisiae expressing SARS-CoV PLpro, growth rescue; Potency, µM (titrated, usually from 32.9 µM), most hits filed as activators; 0.19% of 330,000 active; calls by dose curve; further: nearly all actives have a fitted effect of over 55% in size
# NS1 inh – qHTS Assay for Inhibitors of Influenza NS1 Protein Function. 0.4% of 270,000 active. Potency, µM (top dose mostly 46.1 µM); calls by dose curve; further: actives are rising curves; nearly all actives have a fitted effect of over 50% in size
#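 S. cerevisiae expressing influenza A NS1, grown in glucose, washed, then diluted 1:100 into pH 6.0 -URA galactose medium with 23 nl compound. Growth recovery read as OD600; NS1-free strain serves as control.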
# Shiga toxin inh – A qHTS for Small Molecule Inhibitors of Shiga Toxin. 9.2% of 290,000 active. AID 2315, 2010. Vero cells, Shiga toxin protein synthesis inhibition reporter. inhibition, % at 38.7 µM; in the data active means inhibition mostly above about 28%, no sharp cut-off; inactive means mostly below about 43%
# Numbers stand for hits; - = inactive; ? = inconclusive; . = no result shown; + = active, no number; [ ] = remark or other dose. Shown is part of a subset that was picked to be rich in hits. Unless noted, the call rests on the fitted dose curve; in most records, active means well fitted curve in the direction sought with a large enough effect; inconclusive means small, poorly fitted or top-dose-only effect, or another doubt; inactive means no such curve, though single readings can be large; an effect the other way counts as inactive or inconclusive.
SMILES,Tb PYK inh,LmPK inhibitor,Cycloheximide cs,SARS PLP yeast,NS1 inh,Shiga toxin inh
CCCNc1ncnc2c1cnn2-c1ccc(OC)cc1,.,-,-,-,-,-
COc1cccc(NC(=O)CN(C)C(=O)c2ccc(-c3ccc(Cl)cc3)o2)c1,-,.,.,-,.,.
C=CCSc1nc2ccccc2n1C(=O)/C=C/c1cc(OC)c(OC)c(OC)c1,-,-,49,-,-,111
COc1cc(OC)c(N(C)C(=O)c2sc3nc4n(c(=O)c3c2C)CCCCC4)cc1Cl,-,.,.,.,.,.
CCCC(=O)Nc1ccc(C2C(=O)c3ccccc3C2=O)cc1,-,?,12.1,-,?,-
Cc1ccc(-c2nn(Cc3ccccc3)cc2C=O)cc1C,-,-,49,-,-,+
c1ccc(-c2ccc(-c3cn4c(n3)CCC4)cc2)cc1,-,-,36.6,-,-,57.7
COc1ccc(/C=C/c2nnc(NC(=O)CC(C)C)s2)cc1,-,-,-,-,-,-
CCN(CC)C(=O)c1ccc(NC(=O)Nc2ccccc2F)cc1,?,?,16,-,.,-
Cc1ccccc1-c1ncnn1-c1sc2c(c1C#N)CCCCC2,-,.,.,.,.,.
CC1=C(C(=O)N2CCCCCC2)CC(CC(=O)NCCCN(C)C)C(=O)N1Cc1ccccc1 (stereo not drawn),-,.,.,.,.,.
Cc1[nH]c2ccccc2c1CC#N,-,-,-,-,-,-
COc1ccc(C2(C(=O)c3ccccc3)C(=O)c3ccccc3C2=O)cc1,-,?,13.8,-,-,-
COc1ccccc1CNC(=O)CN1C(=O)COc2ccc(S(=O)(=O)NC3CCCC3)cc21,-,-,21,-,-,-
O=C(Nc1ccc2ccccc2c1)c1cnccn1,-,-,29,-,-,85
CC(C)Cn1cc(NC(=O)N2CCN(c3ccc(F)cc3)CC2)c2ccccc2c1=O,-,.,.,.,.,.
COc1ccc(C(=O)Nc2cccc(/C(C)=N/NC(=O)c3ccc([N+](=O)[O-])cc3)c2)cc1OC,-,-,-,-,-,-
CC(Sc1ccccc1)C(=O)N1CCN(S(=O)(=O)c2ccc(Cl)cc2)CC1 (stereo not drawn),-,-,-,-,-,-
CCCc1nnc(NC(=O)c2cc(=O)c3ccccc3o2)s1,-,.,.,.,.,.
Cn1c(=O)c2sccc2n2c(CCCC(=O)NC3CCN(Cc4ccccc4)CC3)nnc12,-,-,-,-,-,-
O=C(/C=C/c1ccccc1)NC(=O)c1ccccc1O,-,-,28,-,-,51
Cc1noc(C)c1C(=O)OC(C)C(=O)NC(C)c1ccc(Cl)cc1Cl (stereo not drawn),-,.,.,-,.,.
Cc1nn2c(N3CCOCC3)cc(C(C)(C)C)nc2c1-c1ccc(Cl)cc1,-,-,-,-,-,-
COc1ccc(/C=C/c2nnc(NC(C)=O)s2)cc1,-,-,35.2,-,-,72.3
Cc1sc(NC(=O)CSc2nnc(-c3ccccc3)o2)c(C#N)c1C,-,-,33,-,-,58
SMILES,Tb PYK inh,LmPK inhibitor,Cycloheximide cs,SARS PLP yeast,NS1 inh,Shiga toxin inh
O=C(Nc1ccc(Cl)cc1)OCc1ccccn1,-,-,29,-,-,78
COc1ccccc1CNc1ccc([N+](=O)[O-])cc1C,-,-,-,-,-,-
COc1ccc(OC)c(S(=O)(=O)N2Cc3ccccc3CC2C(=O)Nc2nccs2)c1 (stereo not drawn),-,-,63.8,-,-,106.5
Cc1ccc(-n2ncc3c(=O)n(Cc4ccccc4C)cnc32)cc1C,-,.,.,.,.,.
O=S(=O)(c1ccc(Br)cc1)c1nnn2c1nc(NCc1ccc3c(c1)OCO3)c1sccc12,-,.,.,.,.,.
CCc1cccc(C)c1Nc1c(-c2cccc(O)c2)nc2nc(C)cc(C)n12,-,.,.,.,.,.
COCCn1c(C)cc(C(=O)COC(=O)c2ccc(NC(=O)CC#N)cc2)c1C,-,-,40.2,-,-,72.6
Cn1cc(CCNC(=O)c2ccc3nc(Cc4ccccc4F)oc3c2)cn1,-,-,30.0,-,-,92.2
COc1ccc(C(=O)N2CCC[C@@]3(CCN(c4ccccc4)C3)C2)cc1,-,.,.,.,.,.
Cc1ccc(-n2c(SCC(=O)Nc3ccc4c(c3)OCCO4)nc3c([nH]c4ccccc43)c2=O)cc1,-,.,.,.,.,.
O=C1/C(=C\c2ccco2)SC(=S)N1c1ccccc1,-,-,-,-,-,-
CCN(CC)C(=N)/C(C#N)=N/Nc1ccccc1,-,-,39.4,-,-,92.6
COc1cc(C2C(C(=O)c3ccco3)=C(O)C(=O)N2Cc2cccnc2)cc(OC)c1OC (stereo not drawn),-,-,-,-,-,-
O=c1[nH]c(CSc2ccccn2)nc2c1oc1ccccc12,-,-,49,-,-,91
CN(N=Nc1cccc([N+](=O)[O-])c1)c1cccc([N+](=O)[O-])c1,-,-,33.3,-,.,108.8
CCOC(=O)NC(=O)/C(C#N)=C\Nc1ccc(Cl)cc1Cl,-,-,31.9,-,.,-
Cc1ccc(C)c(OCc2nc(-c3cccnc3)no2)c1,-,-,-,?,-,-
N#Cc1ccc(C(=O)OCC(=O)N2CCOCC2)cc1,-,-,-,-,-,-
O=C(Nc1ccc(-c2nc3ccccc3o2)cc1)c1ccc(N2C(=O)C3C4C=CC(C4)C3C2=O)cc1 (stereo not drawn),-,-,22,-,-,42
Cc1cccc(CNC(=O)c2ccc3nc(Cc4ccccc4F)oc3c2)n1,-,-,58,-,-,111
COc1ccc2oc(C(=O)OCC(=O)NCC3CCCO3)c(C)c2c1 (stereo not drawn),-,.,.,-,.,.
COC(=O)c1ccc(OS(=O)(=O)c2ccc(NC(C)=O)cc2)cc1,-,-,-,-,-,-
CN(C)c1cccc(C(=O)Nc2cccc(F)c2)c1,-,-,41.3,-,-,68.1
CCC1CCCCN1C(=O)Cn1c(=O)n(CCCCCC(=O)NCc2ccc(F)cc2)c(=O)c2sccc21 (stereo not drawn),-,.,.,.,.,.
CCOC(=O)CN1N=C(c2ccc(Cl)cc2)CCC1=O,-,-,-,-,-,-
SMILES,Tb PYK inh,LmPK inhibitor,Cycloheximide cs,SARS PLP yeast,NS1 inh,Shiga toxin inh
CCOC(=O)C1(Cc2ccc(OC)cc2)CCN(C(=O)c2cc(C)nn2C)CC1,-,-,13.9,-,-,-
O=C(Nc1ccc(N2CCCCC2)c(Cl)c1)c1ccc2c(c1)OCCO2,-,-,45.2,-,-,-
CCN(CC)c1ccc(NC(=O)c2cccnc2)cc1,-,-,39,.,-,61
Cc1cc2c(cc1C)NC(=O)C(C)CN2 (stereo not drawn),-,.,.,.,.,.
O=C(Nc1cccc(O)c1)c1ccc(NC(=O)c2cccs2)cc1,-,-,74,-,-,130
COC(=O)C1=C(C(=O)OC)[C@@H]2N(Cc3ccccc3)c3ccccc3[C@@]23C[C@@H](C(=O)OC)N(S(=O)(=O)c2ccc(C)cc2)C3=N1,.,-[11.5 µM],.,.,.,.
Cc1ccc(-n2c(C)cc(C(=O)CSc3n[nH]c(N)n3)c2C)cc1,-,-,10.0,-,-,-
O=C(Nc1nccs1)c1ccc(N2CCOCC2)c([N+](=O)[O-])c1,-,-,50.2,-,-,86.1
S=C(NCc1ccco1)Nc1ccc(Cl)c(Cl)c1,-,-,31.1,-,-,-
